Measurements taken from PMC7862700, “An all-to-all approach to the identification of sequence-specific readers for epigenetic DNA modifications on cytosine”.

Experiments:
Test in all cases: DAPPL (digital affinity profiling via proximity ligation, sequencing); 10 mM Tris-HCl pH 7.5, 50 mM NaCl, 1 mM DTT, 4% glycerol, room temperature, 30 min; GST-TFs on glutathione beads, 16-mer random dsDNA library, 0.1% formaldehyde crosslink after washing; high values mean tight binding
Conditions in all cases: protein: recombinant; tags: N-terminal GST; dsDNA, one strand shown
FLI1 = target: T1, FLI1 (Homo sapiens, UniProt Q01543 1-452)
T1 sequence: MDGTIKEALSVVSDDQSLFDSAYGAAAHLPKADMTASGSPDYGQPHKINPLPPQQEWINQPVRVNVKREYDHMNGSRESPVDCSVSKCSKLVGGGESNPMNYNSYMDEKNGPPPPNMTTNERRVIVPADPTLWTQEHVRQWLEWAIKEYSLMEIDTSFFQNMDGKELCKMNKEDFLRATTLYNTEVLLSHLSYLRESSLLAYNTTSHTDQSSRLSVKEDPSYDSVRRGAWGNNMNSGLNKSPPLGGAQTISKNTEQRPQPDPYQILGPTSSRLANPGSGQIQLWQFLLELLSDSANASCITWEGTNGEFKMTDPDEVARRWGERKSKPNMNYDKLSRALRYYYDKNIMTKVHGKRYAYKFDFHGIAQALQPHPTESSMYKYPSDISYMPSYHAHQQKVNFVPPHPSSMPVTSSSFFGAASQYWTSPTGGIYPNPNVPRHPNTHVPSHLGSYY
Outline: (§1)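 Human transcription factors fused to GST were expressed in yeast, captured on glutathione beads, given DNA barcodes and pooled with a GST-only negative control. Pools were incubated with 200 nmole of a 16-mer random double-stranded DNA library in Tris/NaCl/DTT/glycerol buffer at room temperature for 30 min. They were then washed, crosslinked with 0.1% formaldehyde, proximity-ligated (BsaI/T4 ligase, 1 h, 37 °C), PCR-amplified and sequenced on an Illumina NextSeq500. Binding signal is each 6-mer's read frequency for a factor divided by its frequency for the GST control.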

ELK1 = target: T2, ELK1 (Homo sapiens, UniProt P19419 1-428)
T2 sequence: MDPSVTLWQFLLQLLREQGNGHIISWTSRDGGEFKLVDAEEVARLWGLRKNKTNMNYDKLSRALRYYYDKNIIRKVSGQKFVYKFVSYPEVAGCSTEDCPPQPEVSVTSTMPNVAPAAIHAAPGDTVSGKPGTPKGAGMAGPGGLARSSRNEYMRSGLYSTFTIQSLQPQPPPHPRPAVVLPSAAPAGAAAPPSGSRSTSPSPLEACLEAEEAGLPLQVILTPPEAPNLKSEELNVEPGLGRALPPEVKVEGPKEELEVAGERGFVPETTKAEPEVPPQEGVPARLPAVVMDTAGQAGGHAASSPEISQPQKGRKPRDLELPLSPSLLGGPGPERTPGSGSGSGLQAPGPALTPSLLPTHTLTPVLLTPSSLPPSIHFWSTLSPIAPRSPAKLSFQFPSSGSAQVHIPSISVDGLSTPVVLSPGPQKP
Outline: as §1

GABPA = target: T3, GABPA (Homo sapiens, UniProt Q06546 1-454)
T3 sequence: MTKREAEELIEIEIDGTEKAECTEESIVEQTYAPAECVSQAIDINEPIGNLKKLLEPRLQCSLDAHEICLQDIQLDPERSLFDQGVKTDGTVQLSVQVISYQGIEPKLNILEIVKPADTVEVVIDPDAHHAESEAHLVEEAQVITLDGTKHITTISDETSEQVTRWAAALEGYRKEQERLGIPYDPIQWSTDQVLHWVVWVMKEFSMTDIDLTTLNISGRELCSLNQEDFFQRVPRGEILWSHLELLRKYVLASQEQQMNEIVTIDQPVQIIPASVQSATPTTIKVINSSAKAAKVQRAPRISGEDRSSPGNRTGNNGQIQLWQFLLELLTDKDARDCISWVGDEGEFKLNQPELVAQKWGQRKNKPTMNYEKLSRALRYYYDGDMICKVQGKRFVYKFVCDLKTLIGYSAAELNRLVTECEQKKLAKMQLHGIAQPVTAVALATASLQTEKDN
Outline: as §1

ERG = target: T4, ERG (Homo sapiens, UniProt P11308 1-479)
T4 sequence: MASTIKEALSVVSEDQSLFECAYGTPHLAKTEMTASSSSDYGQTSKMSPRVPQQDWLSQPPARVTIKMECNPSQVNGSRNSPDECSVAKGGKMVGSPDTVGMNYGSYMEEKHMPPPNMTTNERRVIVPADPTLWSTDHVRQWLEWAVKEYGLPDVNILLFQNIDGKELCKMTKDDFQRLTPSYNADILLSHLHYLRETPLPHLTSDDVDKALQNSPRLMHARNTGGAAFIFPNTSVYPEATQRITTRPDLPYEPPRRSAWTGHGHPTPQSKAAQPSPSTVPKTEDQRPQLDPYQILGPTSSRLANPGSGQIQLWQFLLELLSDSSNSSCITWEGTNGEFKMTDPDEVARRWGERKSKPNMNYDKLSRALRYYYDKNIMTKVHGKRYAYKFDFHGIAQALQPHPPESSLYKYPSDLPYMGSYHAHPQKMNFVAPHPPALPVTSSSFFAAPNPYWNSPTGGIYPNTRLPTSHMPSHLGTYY
Outline: as §1

ELF1 = ELF1 (Homo sapiens, UniProt P32519 1-619)
Outline: as §1

EHF = target: T5, EHF (Homo sapiens, UniProt Q9NZC4 1-300)
T5 sequence: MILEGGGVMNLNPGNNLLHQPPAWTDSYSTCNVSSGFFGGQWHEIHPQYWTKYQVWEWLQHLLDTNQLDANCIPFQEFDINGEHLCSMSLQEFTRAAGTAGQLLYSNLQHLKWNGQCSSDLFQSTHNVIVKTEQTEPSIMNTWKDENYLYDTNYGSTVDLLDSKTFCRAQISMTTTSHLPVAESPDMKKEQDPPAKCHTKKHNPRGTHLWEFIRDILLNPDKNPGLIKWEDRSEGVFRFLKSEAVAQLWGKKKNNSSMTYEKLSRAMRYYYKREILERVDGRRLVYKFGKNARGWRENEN
Outline: as §1

SPI1 = SPI1 (Homo sapiens, UniProt P17947 1-270)
Outline: as §1

SPIB = SPIB (Homo sapiens, UniProt Q01892 1-262)
Outline: as §1

ELK3 = target: T6, ELK3 (Homo sapiens, UniProt P41970 1-407)
T6 sequence: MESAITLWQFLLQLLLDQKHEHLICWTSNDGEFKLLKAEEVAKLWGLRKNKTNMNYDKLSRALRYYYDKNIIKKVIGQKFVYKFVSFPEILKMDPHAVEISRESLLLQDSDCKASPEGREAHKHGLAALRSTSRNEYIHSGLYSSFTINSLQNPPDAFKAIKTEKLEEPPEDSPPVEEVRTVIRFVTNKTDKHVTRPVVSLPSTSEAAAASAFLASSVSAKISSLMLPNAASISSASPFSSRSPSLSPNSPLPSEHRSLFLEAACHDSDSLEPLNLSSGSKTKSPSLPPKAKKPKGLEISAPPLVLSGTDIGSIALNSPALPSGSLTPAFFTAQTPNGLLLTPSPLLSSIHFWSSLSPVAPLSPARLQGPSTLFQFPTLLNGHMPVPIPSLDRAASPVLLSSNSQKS
Outline: as §1

Chain of SPIB (Q01892 whole entry): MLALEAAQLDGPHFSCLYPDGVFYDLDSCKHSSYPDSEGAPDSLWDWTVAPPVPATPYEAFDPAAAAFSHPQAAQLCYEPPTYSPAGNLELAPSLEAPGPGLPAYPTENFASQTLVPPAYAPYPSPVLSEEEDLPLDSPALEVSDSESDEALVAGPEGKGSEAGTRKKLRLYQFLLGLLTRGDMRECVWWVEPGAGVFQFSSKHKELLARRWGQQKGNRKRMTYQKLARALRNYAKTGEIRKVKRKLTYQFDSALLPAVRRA
Chain of ELF1 (P32519 whole entry): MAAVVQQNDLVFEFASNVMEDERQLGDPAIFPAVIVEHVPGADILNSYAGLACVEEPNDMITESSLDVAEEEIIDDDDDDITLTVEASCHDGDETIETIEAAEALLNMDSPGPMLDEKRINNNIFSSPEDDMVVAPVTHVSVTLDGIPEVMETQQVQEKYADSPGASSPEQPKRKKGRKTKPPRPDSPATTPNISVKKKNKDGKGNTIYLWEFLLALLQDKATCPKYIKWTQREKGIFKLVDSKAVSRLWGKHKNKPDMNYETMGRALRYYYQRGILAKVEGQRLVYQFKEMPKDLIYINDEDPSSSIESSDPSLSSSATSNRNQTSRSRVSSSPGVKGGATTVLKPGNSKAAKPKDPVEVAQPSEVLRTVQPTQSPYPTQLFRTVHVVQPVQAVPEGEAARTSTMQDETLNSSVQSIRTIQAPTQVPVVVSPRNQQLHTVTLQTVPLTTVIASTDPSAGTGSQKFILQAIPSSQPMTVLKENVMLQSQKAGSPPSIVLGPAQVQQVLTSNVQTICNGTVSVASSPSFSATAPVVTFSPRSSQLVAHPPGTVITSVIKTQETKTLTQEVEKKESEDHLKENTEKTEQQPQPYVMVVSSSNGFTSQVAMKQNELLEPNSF

| Sequence | binding signal (FLI1) | binding signal (ELK1) | binding signal (GABPA) | binding signal (ERG) | binding signal (ELF1) | binding signal (EHF) | binding signal (SPI1) | binding signal (SPIB) | binding signal (ELK3) |
| --- | --- | --- | --- | --- | --- | --- | --- | --- | --- |
| CTTTCT | 1.6 fold enrichment (6-mer frequency, TF over GST control) | 1.6 fold enrichment (6-mer frequency, TF over GST control) | 1.5 fold enrichment (6-mer frequency, TF over GST control) | 1.53 fold enrichment (6-mer frequency, TF over GST control) | 1.55 fold enrichment (6-mer frequency, TF over GST control) | 1.53 fold enrichment (6-mer frequency, TF over GST control) | 1.67 fold enrichment (6-mer frequency, TF over GST control) | 1.48 fold enrichment (6-mer frequency, TF over GST control) | 1.65 fold enrichment (6-mer frequency, TF over GST control) |
| CAAGCA | 1.1 fold enrichment (6-mer frequency, TF over GST control) | 1.1 fold enrichment (6-mer frequency, TF over GST control) | 1.14 fold enrichment (6-mer frequency, TF over GST control) | 1.07 fold enrichment (6-mer frequency, TF over GST control) | 1.18 fold enrichment (6-mer frequency, TF over GST control) | 1.02 fold enrichment (6-mer frequency, TF over GST control) | 1.07 fold enrichment (6-mer frequency, TF over GST control) | 1.06 fold enrichment (6-mer frequency, TF over GST control) | 1.1 fold enrichment (6-mer frequency, TF over GST control) |
| CTCATC | 1.5 fold enrichment (6-mer frequency, TF over GST control) | 1.36 fold enrichment (6-mer frequency, TF over GST control) | 1.41 fold enrichment (6-mer frequency, TF over GST control) | 1.34 fold enrichment (6-mer frequency, TF over GST control) | 1.35 fold enrichment (6-mer frequency, TF over GST control) | 1.35 fold enrichment (6-mer frequency, TF over GST control) | 1.21 fold enrichment (6-mer frequency, TF over GST control) | 1.41 fold enrichment (6-mer frequency, TF over GST control) | 1.47 fold enrichment (6-mer frequency, TF over GST control) |
| TGTCCT | 1.37 fold enrichment (6-mer frequency, TF over GST control) | 1.38 fold enrichment (6-mer frequency, TF over GST control) | 1.58 fold enrichment (6-mer frequency, TF over GST control) | 1.38 fold enrichment (6-mer frequency, TF over GST control) | 1.5 fold enrichment (6-mer frequency, TF over GST control) | 1.52 fold enrichment (6-mer frequency, TF over GST control) | 1.44 fold enrichment (6-mer frequency, TF over GST control) | 1.54 fold enrichment (6-mer frequency, TF over GST control) | 1.41 fold enrichment (6-mer frequency, TF over GST control) |
